{
  "source": "paper PMC7862700",
  "about": "“An all-to-all approach to the identification of sequence-specific readers for epigenetic DNA modifications on cytosine”",
  "test_in_all_cases": "DAPPL (digital affinity profiling via proximity ligation, sequencing); 10 mM Tris-HCl pH 7.5, 50 mM NaCl, 1 mM DTT, 4% glycerol, room temperature, 30 min; GST-TFs on glutathione beads, 16-mer random dsDNA library, 0.1% formaldehyde crosslink after washing; high values mean tight binding",
  "key": {"[1]": {"biological_target": "T1, FLI1 (Homo sapiens, UniProt Q01543 1-452)", "T1 sequence": "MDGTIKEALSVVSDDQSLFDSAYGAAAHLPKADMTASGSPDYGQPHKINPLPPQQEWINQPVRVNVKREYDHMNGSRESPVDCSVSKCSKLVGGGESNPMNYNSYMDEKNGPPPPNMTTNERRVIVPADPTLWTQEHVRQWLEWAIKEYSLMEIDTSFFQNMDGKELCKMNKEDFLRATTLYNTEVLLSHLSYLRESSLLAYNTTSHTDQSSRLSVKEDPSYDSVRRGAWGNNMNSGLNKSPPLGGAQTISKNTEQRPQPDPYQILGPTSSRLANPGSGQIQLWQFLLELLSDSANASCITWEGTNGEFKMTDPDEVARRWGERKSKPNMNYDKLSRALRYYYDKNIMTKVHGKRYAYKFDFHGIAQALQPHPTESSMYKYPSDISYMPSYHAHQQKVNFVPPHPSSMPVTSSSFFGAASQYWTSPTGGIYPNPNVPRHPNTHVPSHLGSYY", "conditions": "protein: recombinant; tags: N-terminal GST; dsDNA, one strand shown", "in_short": "(§1)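 In yeast, human transcription factors were expressed with a GST fusion, then pulled down on glutathione beads and given DNA barcodes. Pooled with a tag-only sample, they were exposed to 200 nmole of a 16-mer random double-stranded DNA library (Tris/NaCl/DTT/glycerol buffer, room temperature, 30 min), washed, crosslinked with 0.1% formaldehyde, proximity-ligated using BsaI/T4 ligase for 1 h at 37 °C, PCR-amplified and read on an Illumina NextSeq500. Each hexamer's frequency of reads for a factor, divided by the matching frequency for the tag-only sample, gives the binding signal.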"}, "[2]": {"biological_target": "T2, ELK1 (Homo sapiens, UniProt P19419 1-428)", "T2 sequence": "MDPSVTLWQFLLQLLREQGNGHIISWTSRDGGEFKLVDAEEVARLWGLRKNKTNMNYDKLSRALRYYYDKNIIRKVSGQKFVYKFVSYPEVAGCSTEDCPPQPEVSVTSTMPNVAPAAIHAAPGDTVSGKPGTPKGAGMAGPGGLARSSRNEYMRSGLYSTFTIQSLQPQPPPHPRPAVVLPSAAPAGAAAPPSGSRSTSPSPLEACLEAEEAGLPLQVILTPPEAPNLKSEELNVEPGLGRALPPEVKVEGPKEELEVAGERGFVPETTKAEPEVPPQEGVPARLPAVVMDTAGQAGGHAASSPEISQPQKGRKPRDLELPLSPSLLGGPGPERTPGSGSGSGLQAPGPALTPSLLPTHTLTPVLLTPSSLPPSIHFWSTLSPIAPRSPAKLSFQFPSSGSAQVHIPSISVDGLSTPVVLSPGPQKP", "conditions": "protein: recombinant; tags: N-terminal GST; dsDNA, one strand shown", "in_short": "as §1"}, "[3]": {"biological_target": "T3, GABPA (Homo sapiens, UniProt Q06546 1-454)", "T3 sequence": "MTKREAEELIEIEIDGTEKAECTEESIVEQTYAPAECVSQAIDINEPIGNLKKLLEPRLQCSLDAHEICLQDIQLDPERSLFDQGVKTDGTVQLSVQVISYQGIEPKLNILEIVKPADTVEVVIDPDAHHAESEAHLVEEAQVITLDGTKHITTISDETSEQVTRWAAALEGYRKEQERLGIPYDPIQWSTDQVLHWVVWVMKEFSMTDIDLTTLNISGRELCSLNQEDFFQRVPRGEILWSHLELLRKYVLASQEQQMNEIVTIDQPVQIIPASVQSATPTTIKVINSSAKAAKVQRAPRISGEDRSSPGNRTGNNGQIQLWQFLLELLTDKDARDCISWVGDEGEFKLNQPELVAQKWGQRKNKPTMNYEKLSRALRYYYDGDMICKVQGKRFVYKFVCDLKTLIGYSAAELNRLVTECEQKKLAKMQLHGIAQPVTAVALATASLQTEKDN", "conditions": "protein: recombinant; tags: N-terminal GST; dsDNA, one strand shown", "in_short": "as §1"}, "[4]": {"biological_target": "T4, ERG (Homo sapiens, UniProt P11308 1-479)", "T4 sequence": "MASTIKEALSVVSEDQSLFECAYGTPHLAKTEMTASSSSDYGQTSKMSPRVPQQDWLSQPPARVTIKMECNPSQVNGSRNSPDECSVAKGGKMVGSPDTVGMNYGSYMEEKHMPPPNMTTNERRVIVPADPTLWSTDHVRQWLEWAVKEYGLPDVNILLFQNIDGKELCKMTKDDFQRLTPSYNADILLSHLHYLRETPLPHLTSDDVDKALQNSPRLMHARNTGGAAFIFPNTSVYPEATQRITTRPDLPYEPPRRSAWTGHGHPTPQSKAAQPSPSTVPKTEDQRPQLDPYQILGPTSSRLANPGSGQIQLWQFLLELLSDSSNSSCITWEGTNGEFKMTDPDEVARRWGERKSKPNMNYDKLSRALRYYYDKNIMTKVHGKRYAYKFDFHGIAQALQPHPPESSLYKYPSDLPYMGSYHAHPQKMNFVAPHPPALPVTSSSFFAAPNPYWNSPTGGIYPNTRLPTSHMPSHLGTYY", "conditions": "protein: recombinant; tags: N-terminal GST; dsDNA, one strand shown", "in_short": "as §1"}, "[5]": {"biological_target": "ELF1 (Homo sapiens, UniProt P32519 1-619)", "sequence (P32519 whole entry)": "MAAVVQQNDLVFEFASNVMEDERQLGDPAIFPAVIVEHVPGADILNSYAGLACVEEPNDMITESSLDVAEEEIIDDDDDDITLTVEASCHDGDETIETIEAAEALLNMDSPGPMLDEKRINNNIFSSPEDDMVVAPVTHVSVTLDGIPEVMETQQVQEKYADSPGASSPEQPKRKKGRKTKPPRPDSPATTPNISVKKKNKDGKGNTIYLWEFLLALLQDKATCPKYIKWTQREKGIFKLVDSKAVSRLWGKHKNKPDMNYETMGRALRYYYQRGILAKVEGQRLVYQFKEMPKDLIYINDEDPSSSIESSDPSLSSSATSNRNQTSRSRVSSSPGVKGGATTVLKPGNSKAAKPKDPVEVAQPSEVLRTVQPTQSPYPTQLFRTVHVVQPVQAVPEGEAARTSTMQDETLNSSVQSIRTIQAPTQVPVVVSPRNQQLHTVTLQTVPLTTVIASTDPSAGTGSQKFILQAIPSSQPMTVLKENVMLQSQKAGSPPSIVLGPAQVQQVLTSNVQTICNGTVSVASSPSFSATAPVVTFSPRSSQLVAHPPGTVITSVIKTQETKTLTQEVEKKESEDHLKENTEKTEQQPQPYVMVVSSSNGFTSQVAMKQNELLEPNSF", "conditions": "protein: recombinant; tags: N-terminal GST; dsDNA, one strand shown", "in_short": "as §1"}, "[6]": {"biological_target": "T5, EHF (Homo sapiens, UniProt Q9NZC4 1-300)", "T5 sequence": "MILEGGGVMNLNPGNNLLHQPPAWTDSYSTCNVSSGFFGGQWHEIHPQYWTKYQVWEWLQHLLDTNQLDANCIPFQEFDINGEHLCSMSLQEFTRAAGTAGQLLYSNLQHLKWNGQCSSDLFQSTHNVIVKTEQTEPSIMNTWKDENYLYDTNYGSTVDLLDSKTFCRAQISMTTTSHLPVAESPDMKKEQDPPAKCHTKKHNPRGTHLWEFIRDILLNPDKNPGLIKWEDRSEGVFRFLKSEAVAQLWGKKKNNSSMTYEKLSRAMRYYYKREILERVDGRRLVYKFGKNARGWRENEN", "conditions": "protein: recombinant; tags: N-terminal GST; dsDNA, one strand shown", "in_short": "as §1"}, "[7]": {"biological_target": "SPI1 (Homo sapiens, UniProt P17947 1-270)", "conditions": "protein: recombinant; tags: N-terminal GST; dsDNA, one strand shown", "in_short": "as §1"}, "[8]": {"biological_target": "SPIB (Homo sapiens, UniProt Q01892 1-262)", "sequence (Q01892 whole entry)": "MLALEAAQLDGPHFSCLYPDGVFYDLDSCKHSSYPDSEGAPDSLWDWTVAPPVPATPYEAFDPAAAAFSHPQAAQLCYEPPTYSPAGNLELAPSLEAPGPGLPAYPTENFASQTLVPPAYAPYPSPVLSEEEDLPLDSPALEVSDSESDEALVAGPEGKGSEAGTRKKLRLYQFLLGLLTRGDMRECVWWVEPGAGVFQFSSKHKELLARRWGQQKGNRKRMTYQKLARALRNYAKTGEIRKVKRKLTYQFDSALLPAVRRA", "conditions": "protein: recombinant; tags: N-terminal GST; dsDNA, one strand shown", "in_short": "as §1"}, "[9]": {"biological_target": "T6, ELK3 (Homo sapiens, UniProt P41970 1-407)", "T6 sequence": "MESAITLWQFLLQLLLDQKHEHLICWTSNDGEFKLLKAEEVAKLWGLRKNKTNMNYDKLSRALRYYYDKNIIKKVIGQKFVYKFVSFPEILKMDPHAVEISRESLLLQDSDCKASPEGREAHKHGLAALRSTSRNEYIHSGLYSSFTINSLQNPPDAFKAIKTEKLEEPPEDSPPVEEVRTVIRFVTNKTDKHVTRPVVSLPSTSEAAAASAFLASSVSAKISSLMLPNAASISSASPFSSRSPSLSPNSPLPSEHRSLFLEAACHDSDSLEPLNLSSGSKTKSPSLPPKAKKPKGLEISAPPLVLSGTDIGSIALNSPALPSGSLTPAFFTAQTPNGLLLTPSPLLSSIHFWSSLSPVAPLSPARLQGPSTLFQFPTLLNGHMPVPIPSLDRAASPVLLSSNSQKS", "conditions": "protein: recombinant; tags: N-terminal GST; dsDNA, one strand shown", "in_short": "as §1"}, "[10]": {"biological_target": "T7, FEV (Homo sapiens, UniProt Q99581 1-238)", "T7 sequence": "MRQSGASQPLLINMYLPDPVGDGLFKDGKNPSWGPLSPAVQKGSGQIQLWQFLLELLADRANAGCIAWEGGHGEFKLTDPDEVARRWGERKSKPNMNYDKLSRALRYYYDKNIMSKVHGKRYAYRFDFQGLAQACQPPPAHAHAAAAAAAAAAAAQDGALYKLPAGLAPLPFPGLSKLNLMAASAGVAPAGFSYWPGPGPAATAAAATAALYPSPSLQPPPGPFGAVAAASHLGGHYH", "conditions": "protein: recombinant; tags: N-terminal GST; dsDNA, one strand shown", "in_short": "as §1"}, "[11]": {"biological_target": "ETV5 (Homo sapiens, UniProt P41161 1-510)", "sequence (P41161 whole entry)": "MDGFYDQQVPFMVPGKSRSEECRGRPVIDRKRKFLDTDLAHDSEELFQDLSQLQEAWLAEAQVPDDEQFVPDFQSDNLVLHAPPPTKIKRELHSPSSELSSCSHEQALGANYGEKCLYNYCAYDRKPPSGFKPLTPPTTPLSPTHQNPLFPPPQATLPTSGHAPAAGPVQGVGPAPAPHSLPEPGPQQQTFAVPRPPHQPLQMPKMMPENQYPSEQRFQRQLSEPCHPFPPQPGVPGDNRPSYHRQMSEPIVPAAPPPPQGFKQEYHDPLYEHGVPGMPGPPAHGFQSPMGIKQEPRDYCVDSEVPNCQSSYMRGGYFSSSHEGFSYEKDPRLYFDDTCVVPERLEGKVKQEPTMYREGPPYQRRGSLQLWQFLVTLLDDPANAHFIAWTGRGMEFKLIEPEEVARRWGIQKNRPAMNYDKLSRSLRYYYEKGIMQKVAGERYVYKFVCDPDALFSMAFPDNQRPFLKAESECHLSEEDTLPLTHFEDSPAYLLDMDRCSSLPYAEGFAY", "conditions": "protein: recombinant; tags: N-terminal GST; dsDNA, one strand shown", "in_short": "as §1"}, "[12]": {"biological_target": "HSF1 (Homo sapiens, UniProt Q00613 1-529)", "sequence (Q00613 whole entry)": "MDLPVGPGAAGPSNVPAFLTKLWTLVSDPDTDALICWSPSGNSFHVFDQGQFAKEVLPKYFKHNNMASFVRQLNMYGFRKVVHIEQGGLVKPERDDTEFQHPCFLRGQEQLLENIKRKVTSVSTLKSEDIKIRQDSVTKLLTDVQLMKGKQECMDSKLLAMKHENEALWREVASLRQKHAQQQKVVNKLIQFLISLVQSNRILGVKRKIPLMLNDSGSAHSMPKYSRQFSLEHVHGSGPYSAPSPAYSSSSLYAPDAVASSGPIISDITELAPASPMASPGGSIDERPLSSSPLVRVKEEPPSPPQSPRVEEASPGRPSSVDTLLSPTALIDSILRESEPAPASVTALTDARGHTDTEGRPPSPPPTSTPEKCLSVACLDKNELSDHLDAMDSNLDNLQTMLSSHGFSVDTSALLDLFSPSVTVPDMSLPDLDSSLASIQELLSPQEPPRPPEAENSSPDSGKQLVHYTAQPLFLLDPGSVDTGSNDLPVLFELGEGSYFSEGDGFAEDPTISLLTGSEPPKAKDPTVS", "conditions": "protein: recombinant; tags: N-terminal GST; chain copies: 3; dsDNA, one strand shown", "in_short": "as §1"}, "[13]": {"biological_target": "ELF4 (Homo sapiens, UniProt Q99607 1-663)", "sequence (Q99607 whole entry)": "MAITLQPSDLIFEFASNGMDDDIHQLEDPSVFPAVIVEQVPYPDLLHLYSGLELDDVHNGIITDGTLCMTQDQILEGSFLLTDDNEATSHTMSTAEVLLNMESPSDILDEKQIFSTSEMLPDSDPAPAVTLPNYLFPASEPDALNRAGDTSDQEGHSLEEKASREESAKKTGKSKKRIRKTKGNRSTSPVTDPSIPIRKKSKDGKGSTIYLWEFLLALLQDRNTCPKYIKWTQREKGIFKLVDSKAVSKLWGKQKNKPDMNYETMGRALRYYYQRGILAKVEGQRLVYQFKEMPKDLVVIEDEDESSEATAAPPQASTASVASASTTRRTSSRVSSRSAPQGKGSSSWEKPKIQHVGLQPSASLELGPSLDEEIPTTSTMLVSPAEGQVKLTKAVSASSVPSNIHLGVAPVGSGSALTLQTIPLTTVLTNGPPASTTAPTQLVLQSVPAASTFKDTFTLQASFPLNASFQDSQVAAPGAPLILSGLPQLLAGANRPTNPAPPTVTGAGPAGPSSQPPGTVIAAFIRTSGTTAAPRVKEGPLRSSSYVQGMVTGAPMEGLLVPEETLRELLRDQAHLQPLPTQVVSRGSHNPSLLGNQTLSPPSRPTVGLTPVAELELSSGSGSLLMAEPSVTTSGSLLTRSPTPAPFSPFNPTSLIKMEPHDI", "conditions": "protein: recombinant; tags: N-terminal GST; dsDNA, one strand shown", "in_short": "as §1"}, "[14]": {"biological_target": "T8, ELK4 (Homo sapiens, UniProt P28324-2 1-405)", "T8 sequence": "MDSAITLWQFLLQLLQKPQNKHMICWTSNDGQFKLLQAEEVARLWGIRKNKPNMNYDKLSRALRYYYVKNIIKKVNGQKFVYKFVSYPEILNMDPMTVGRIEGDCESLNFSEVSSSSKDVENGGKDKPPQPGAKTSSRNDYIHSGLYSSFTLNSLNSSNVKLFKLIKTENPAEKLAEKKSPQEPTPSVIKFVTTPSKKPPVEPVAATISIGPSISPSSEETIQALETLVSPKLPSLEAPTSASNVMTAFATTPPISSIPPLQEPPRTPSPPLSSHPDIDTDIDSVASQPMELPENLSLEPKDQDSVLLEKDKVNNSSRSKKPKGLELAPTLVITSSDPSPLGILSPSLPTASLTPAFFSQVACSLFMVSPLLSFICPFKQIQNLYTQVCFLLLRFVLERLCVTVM", "conditions": "protein: recombinant; tags: N-terminal GST; dsDNA, one strand shown", "in_short": "as §1"}, "[15]": {"biological_target": "T9, ELF3 (Homo sapiens, UniProt P78545 1-371)", "T9 sequence": "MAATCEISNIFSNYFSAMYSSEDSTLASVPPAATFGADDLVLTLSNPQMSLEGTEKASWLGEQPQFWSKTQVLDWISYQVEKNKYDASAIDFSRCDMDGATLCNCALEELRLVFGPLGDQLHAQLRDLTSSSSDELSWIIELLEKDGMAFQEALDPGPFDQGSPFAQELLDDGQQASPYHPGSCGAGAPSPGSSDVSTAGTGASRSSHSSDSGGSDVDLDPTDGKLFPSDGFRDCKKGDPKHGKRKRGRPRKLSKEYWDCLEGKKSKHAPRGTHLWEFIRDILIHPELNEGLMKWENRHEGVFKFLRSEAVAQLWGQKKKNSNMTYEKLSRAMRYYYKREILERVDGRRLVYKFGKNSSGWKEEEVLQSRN", "conditions": "protein: recombinant; tags: N-terminal GST; dsDNA, one strand shown", "in_short": "as §1"}, "[16]": {"biological_target": "ETV1 (Homo sapiens, UniProt P50549 1-477)", "sequence (P50549 whole entry)": "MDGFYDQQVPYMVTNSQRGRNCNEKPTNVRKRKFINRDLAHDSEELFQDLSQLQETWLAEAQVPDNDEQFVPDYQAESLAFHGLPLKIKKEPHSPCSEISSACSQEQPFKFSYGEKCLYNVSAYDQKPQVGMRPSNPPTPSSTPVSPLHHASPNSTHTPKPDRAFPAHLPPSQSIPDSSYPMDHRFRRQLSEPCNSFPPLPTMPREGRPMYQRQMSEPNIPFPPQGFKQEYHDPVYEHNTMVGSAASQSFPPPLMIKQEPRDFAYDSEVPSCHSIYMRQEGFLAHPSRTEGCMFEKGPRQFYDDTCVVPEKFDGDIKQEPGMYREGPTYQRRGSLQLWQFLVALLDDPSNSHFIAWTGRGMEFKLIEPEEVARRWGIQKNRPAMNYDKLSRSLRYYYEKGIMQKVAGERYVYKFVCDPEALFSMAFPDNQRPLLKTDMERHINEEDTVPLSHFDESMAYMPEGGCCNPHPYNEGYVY", "conditions": "protein: recombinant; tags: N-terminal GST; dsDNA, one strand shown", "in_short": "as §1"}},
  "data": [
    {"sequence": "CAAGCA", "values": [
      {"measurement": "binding signal", "setting": "[1]", "value": "1.1 fold enrichment (6-mer frequency, TF over GST control)"},
      {"measurement": "binding signal", "setting": "[2]", "value": "1.1 fold enrichment (6-mer frequency, TF over GST control)"},
      {"measurement": "binding signal", "setting": "[3]", "value": "1.14 fold enrichment (6-mer frequency, TF over GST control)"},
      {"measurement": "binding signal", "setting": "[4]", "value": "1.07 fold enrichment (6-mer frequency, TF over GST control)"},
      {"measurement": "binding signal", "setting": "[5]", "value": "1.18 fold enrichment (6-mer frequency, TF over GST control)"},
      {"measurement": "binding signal", "setting": "[6]", "value": "1.02 fold enrichment (6-mer frequency, TF over GST control)"},
      {"measurement": "binding signal", "setting": "[7]", "value": "1.07 fold enrichment (6-mer frequency, TF over GST control)"},
      {"measurement": "binding signal", "setting": "[8]", "value": "1.06 fold enrichment (6-mer frequency, TF over GST control)"},
      {"measurement": "binding signal", "setting": "[9]", "value": "1.1 fold enrichment (6-mer frequency, TF over GST control)"},
      {"measurement": "binding signal", "setting": "[10]", "value": "1.13 fold enrichment (6-mer frequency, TF over GST control)"},
      {"measurement": "binding signal", "setting": "[11]", "value": "1.17 fold enrichment (6-mer frequency, TF over GST control)"},
      {"measurement": "binding signal", "setting": "[12]", "value": "1.03 fold enrichment (6-mer frequency, TF over GST control)"},
      {"measurement": "binding signal", "setting": "[13]", "value": "1.16 fold enrichment (6-mer frequency, TF over GST control)"},
      {"measurement": "binding signal", "setting": "[14]", "value": "1.14 fold enrichment (6-mer frequency, TF over GST control)"},
      {"measurement": "binding signal", "setting": "[15]", "value": "1.28 fold enrichment (6-mer frequency, TF over GST control)"},
      {"measurement": "binding signal", "setting": "[16]", "value": "1.1 fold enrichment (6-mer frequency, TF over GST control)"}
    ]}
  ]
}
